Results taken from PubChem BioAssay AID1688 (National Center for Advancing Translational Sciences (NCATS), 2009).
About 2,400 (1.1%) of roughly 220,000 compounds were called active. Another 7% or so got no clear call; they are omitted. The call rests on the fitted dose curve; in most records, active means well fitted inhibition curve with a large enough effect; inconclusive means small, poorly fitted or top-dose-only effect, or effect the other way; inactive means no such curve, though single readings can be large or run the other way. The full list was thinned out, with actives kept by preference.

Assay: qHTS Multiplex Assay to Identify Dual Action Probes in a Cell Model of Huntington: Aggregate Formation (GFP); further: nearly all actives have a fitted effect of over 60% in size
Details: PC12 HttQ103-GFP aggregates, Acumen cytometry, 40 h; series mostly up to 9.22 µM; activity change, negative = inhibition: at the top concentration
How it was run: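 PC12 cells stably carrying ecdysone-inducible HTT exon 1 Q103–GFP were induced with tebufenozide (100 nM final) and treated with library compounds in titration. GFP aggregates in lysates were counted by laser scanning cytometry.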
On the % scale 0 is the no-effect control and ±100 the full control effect; potency means the concentration at half of the fitted maximal effect.

Activity change, negative = inhibition, inactive:
Cn1c(CSCC(=O)Nc2ccccc2)nnc1SCc1ccccc1 -3.46%
O=C(Nc1nncs1)c1ccccc1NS(=O)(=O)c1cccs1 -25.2% [at 46.1 µM]
CC1CC(=O)Nc2ccccc2N1S(=O)(=O)c1cccs1 (stereo not given) 3.13%
Oc1ccccc1N1CCN(c2ncnc3sc(-c4ccccc4)cc23)CC1 5.69%
O=C(NCCN1CCOCC1)c1ccc2c(c1)N(Cc1ccc(Cl)cc1)CCS2 -10.9%
Cc1ccc(C(O)P(=O)(OC(C)C)c2ccc(N(C)C)cc2)cc1 (stereo not given) 15.4%
O=C(OCc1ccccc1)c1ccc(O)cc1 6.43% [at 46.1 µM]
COc1ccc(C(C)=O)cc1COc1ccc(Cl)c(C)c1 -14.3%
COC(=O)c1ccc(CSc2ccccc2C)o1 -0.648% [at 46.1 µM]
c1ccc(Cc2cc[n+](Cc3ccccc3)cc2)cc1 -10.7%
CC(/C=C/c1ccco1)=N/NC(=O)C1COc2ccccc2O1 (stereo not given) 4.37%
CN(C)/C=C/c1c(C#N)c(=O)ncn1Cc1ccccc1 13.8% [at 46.1 µM]
O=C(O)Cc1ccc(-c2ccccc2)cc1 4.1% [at 46.1 µM]
Cc1ccc(NS(=O)(=O)c2ccc(N/N=C/c3ccccc3OCC(=O)O)c([N+](=O)[O-])c2)c(C)c1 -8.07%
CCC(=O)Nc1cccc(C2=NOC3(C2)C[C@@H](C(N)=O)N(C(=O)c2cc([N+](=O)[O-])cc([N+](=O)[O-])c2C)C3)c1 (stereo not given in full) 13.8%
O=C(O)CC1=C(Nc2ccccc2)C(=O)N(c2ccccc2)C1c1ccc(Cl)cc1 (stereo not given) 16.1%
O=C(Cc1c(F)cccc1Cl)Nc1ccc(-n2cnnn2)cc1 -5.01% [at 46.1 µM]
CC(C)Sc1nnc([C@H](Cc2ccccc2)NC(=O)OC(C)(C)C)o1 9.88%
O=C(Nc1ccc2ccccc2c1)/C(=C/c1cccc(Br)c1)NC(=O)c1ccco1 -8.13% [at 46.1 µM]
O=C(Nc1nnc(-c2ccco2)o1)c1ccc(S(=O)(=O)N2CCOCC2)cc1 -4.11% [at 46.1 µM]
C/C(=N/NC(=O)c1ccn(C)n1)c1ccncc1 8.06%
Cc1c(S(=O)(=O)NCc2ccccc2)c(=O)n(C)c(=O)n1C 34.1%
O=c1c2ccccc2nc2n1C(CSc1ccc(F)cc1)CN2 (stereo not given) -9.1% [at 46.1 µM]
CC1(C)CC(=O)c2ccc(O)cc2O1 32.4% [at 46.1 µM]
Cc1ccc(NC(=O)Cn2nc(C)c3ccccc3c2=O)c(C)c1 -23.1% [at 46.1 µM]
Nn1c(SCc2ccccc2)nnc1C1CCCCC1 8.02%
COc1ccc(Cl)cc1CSc1ncn[nH]1 -11.8%
O=C(Nc1cc(Cl)cc(Cl)c1)C(NCCCO)c1ccccc1 (stereo not given) 2.63% [at 46.1 µM]
O=C(CSc1nc2[nH]ncc2c(=O)n1-c1ccccc1)N1CCCc2ccccc21 1.39% [at 46.1 µM]
CCN(CC)C(=O)c1sc(NC(=O)c2ccco2)c(C#N)c1C -5.71% [at 46.1 µM]
COCCn1c(CN(Cc2ccccc2)Cc2ccccc2)nc2c1c(=O)n(C)c(=O)n2C -8.79% [at 46.1 µM]
CC(CO)(CO)NC(=O)c1ccc(=O)[nH]n1 11.4%
C/C(=N\OCC(=O)O)c1ccc(Cl)cc1 1.57%
CCOC(=O)c1cc2n(c1N)-c1ccccc1C2=O -8.66% [at 46.1 µM]
CCOc1cc(N2CCOCC2)c(OCC)cc1NC(=O)c1cc(C)nc2ccccc12 6.16%
CN(C)S(=O)(=O)c1ccc(NC(=O)COC(=O)Cn2[nH]c(=O)c3ccccc3c2=O)cc1 7.23%
Cn1nc(C(F)(F)F)c(-c2ccc(F)cc2)c1NC(=O)CSCC(=O)O -3.17%
C=C(C)CNC(=S)Nc1ccc(S(=O)(=O)Nc2cnc3ccccc3n2)cc1 0%
CCOC(=O)c1c(NC(=O)c2ccc(N3CCOCC3)c([N+](=O)[O-])c2)sc(C)c1C -1.54% [at 46.1 µM]
COC(c1ccccc1)(c1ccccc1)C(Oc1nc(C)cc(C)n1)C(=O)O (stereo not given) 12.9% [at 46.1 µM]
O=C(NNC(=O)c1cnccc1C(F)(F)F)c1ccc(Cl)cc1 -21.6%
O=C(NC(=O)c1ccccc1N1CCCCC1)Nc1ccc(Br)cc1 18.1%
CCOC(=O)c1c(C)oc(C)c(C(=O)OCC)c1=O -16.8%
CCC(=O)Nc1ccc(C(=O)Nc2cccc(OC)c2)cc1 0.618% [at 46.1 µM]
COC(=O)c1ccc(CN(c2ccccc2OC)S(=O)(=O)c2cccs2)o1 -2.95% [at 46.1 µM]
O=C(COc1ccccc1[N+](=O)[O-])N/N=C/c1ccc[nH]1 27.9%
FC(F)(F)c1ccc(-n2cn[nH]c2=S)cc1 -29%
C=CCNC(=S)NNC(=O)c1cc(Cl)ccc1OC 2.51%
Cc1cc(C)cc(OCC(=O)O/N=C(\N)Cc2ccc([N+](=O)[O-])cc2)c1 -1.2%
COc1ccc(Cl)cc1C(=O)NNC(=O)c1nc2nc(C)cc(C)n2n1 16.4%
NC(=O)[C@H]1CC2(CC(c3cccc(NC(=O)[C@H]4CCC(=O)N4)c3)=NO2)CN1C(=O)c1ccccc1C(=O)c1ccccc1 (stereo not given in full) -14.4%
Cc1ccc(NC(=O)C/C(N)=N/O)cc1Cl -5.66%
Cc1cccc(C)c1NC(=O)NC1=CCCN1C -4.99% [at 46.1 µM]
Cc1c(Cl)c([N+](=O)[O-])nn1CCCC(=O)Nc1cc(Cl)ccc1Cl 6.08% [at 46.1 µM]
C#CCNc1ccc(C(=O)OCC)cc1 -0.897%
CCOC(=O)C1CCN(c2ncnc3c2oc2ccc(Br)cc23)CC1 11.4% [at 46.1 µM]
C/C=C/C=N/NC(=O)c1ccncc1 11.7% [at 46.1 µM]
O=C(c1c(Cl)cccc1Cl)N1CCN(c2cccc3[nH]ccc23)CC1 -14%
CCOC(=O)c1c(-c2ccc(C)cc2)csc1/N=C(\C)C1=C(O)c2ccccc2C1=O 0.394%
O=P(O)(O)OC[C@H](O)CO 11.5% [at 46.1 µM]
CCOC(=O)CNC(=O)CSc1nnnn1-c1cc(C)ccc1C 14.2% [at 46.1 µM]
CCC(C)N1C(=S)SC(C)(C)C1N(O)C(=O)NC1CCCCC1 (stereo not given) 36.2%
Cc1nnc(SCC(=O)N2CCc3ccccc3C2)s1 -7.49% [at 46.1 µM]
Cc1cccc(CSc2nnc(Cn3c(=O)sc4ccccc43)n2C)c1 -12.4% [at 46.1 µM]
CC(NC(=O)C(C)(C)C)C(c1cccs1)N1CCN(Cc2ccccc2)CC1 (stereo not given) 0.443%
O=S(=O)(Nc1ccc(OC(F)(F)F)cc1)c1cccc2nonc12 0.873%
O=C(CSc1nc(-c2ccco2)cc(C(F)(F)F)n1)N1CCc2ccccc2C1 9.77% [at 46.1 µM]
CC(NC(=S)Nc1ccccc1)C(c1cccs1)N1CCOCC1 (stereo not given) -9.73%
CCOc1cccc(C(=O)Nc2cccnc2)c1 9.21% [at 46.1 µM]
COC(=O)CNc1nc(Cl)nc(N2CCC(C)CC2)n1 3.06%
COc1ccc(-c2nn(C)c(=O)c3ccccc23)cc1NC(=O)COc1ccccc1 -17.9% [at 46.1 µM]
COc1ccc(N(Cc2ccccc2)S(=O)(=O)c2cccc(C(=O)O)c2)cc1 39.5%
O=C(NCc1cccnc1)C(=O)Nc1nc(-c2ccccc2)cs1 -4.94%
CC(=O)Nc1ccc(/C=C/C(=O)c2ccccc2)cc1 -17.7%
CC(=O)COc1ccc2c(-c3ccccc3)cc(=O)oc2c1 2.72% [at 46.1 µM]
Cc1ccc(-c2c[n+](=O)c3c(n2[O-])CCC3)cc1 -12.9%
CCc1cc(C(=O)c2ccc(OC)cc2)c(NC(=O)CN2CCN(C)CC2)s1 -4.7%
Cc1ccc(N=Nc2c(C)[nH]n(-c3ccccc3)c2=O)cc1 0%
CN1C(=O)c2ccc(NC(=O)C3CCCCC3)cc2C1=O 3.28% [at 46.1 µM]
Brc1ccc2c(c1)[C@H]1OCC[C@H]1[C@@H](c1cccs1)N2 -17.7%
CCOC(=O)c1c(C)nn(-c2ncccc2NC(=O)CCC(=O)O)c1C 16.3%
CC(C)(C)c1cc(C(=O)NN)n(Cc2ccc(Cl)cc2Cl)n1 -29.8%
COc1ccc(NC(=S)Nc2ccccc2Cl)cn1 7.84% [at 46.1 µM]
O=C(Nc1ccccc1C(F)(F)F)N1CCCC1c1cccnc1 (stereo not given) 3.58%
CCN(CCNC(=O)C1=C(C)C(=O)OC12CCC(C)CC2)c1ccccc1 (stereo not given) -10.9%
FCOC(C(F)(F)F)C(F)(F)F 6.73% [at 46.1 µM]
CCCCC(C(=O)OCC(=O)c1ccc(OC)cc1)N1C(=O)c2ccccc2C1=O (stereo not given) -15.5% [at 46.1 µM]

Potency, active:
N#Cc1ccc(C(=O)Nc2nc(-c3cccs3)c(C(=O)C(F)(F)F)s2)cc1 2.82 µM
O=[N+]([O-])c1cc(Br)c(O)c(/C=N/Nc2nc3ccccc3s2)c1 5.01 µM
CCOc1cc(N2CCOCC2)c(OCC)cc1NC(=O)COc1cccc2cccnc12 3.55 µM
O=C(CCCO)N/N=C/c1cc(Br)ccc1O 7.94 µM
CC(C)OCCCNc1ncnc2c1[nH]c1ccc(F)cc12 2.24 µM
Cc1nc(SCC(=O)N2CCc3ccccc3C2)c2c(C)c(C)sc2n1 14.1 µM
Cn1c(=O)n(C)c(=O)n(CC(=O)N2CCCCC2)c1=O 3.55 µM
c1coc(CNc2ncnc3ccccc23)c1 7.94 µM
Cn1c(=O)c2c(nc(OCc3cccnc3)n2Cc2ccccc2)n(C)c1=O 12.6 µM
Clc1ccc2c(c1)C1=C(C(c3ccncc3)O2)C(c2ccc(Br)cc2)n2ncnc2N1 (stereo not given) 12.6 µM
CCCCCCc1cc2cc(-c3nnc(-c4ccccc4)o3)c(=O)oc2cc1O 5.01 µM
COc1ccc(-n2c(C)cc(C(=O)CSc3nnc(-c4cccs4)o3)c2C)cc1 7.94 µM
CCOC(=O)c1c(-c2ccc(C)cc2C)csc1NC(=O)CSc1nnnn1C 11.2 µM
OCCCNc1nccc(-c2cc(Nc3cccc(Cl)c3)ncn2)n1 0.794 µM
Cn1nc(C(F)(F)F)c(C(=O)Nc2cccc(C(F)(F)F)c2)c1SCc1ccc(Cl)cc1 12.6 µM
COc1ccc(Cc2nnc(N/N=C/c3ccccc3O)[nH]c2=O)cc1OC 1.26 µM
O=C(CSc1ncn[nH]1)Nc1ccnc2ccccc12 11.2 µM
Cc1c(Cl)c([N+](=O)[O-])nn1Cc1ccc(C(=O)N/N=C\c2cc(Cl)ccc2O)o1 1.58 µM
CN(c1ccccc1)S(=O)(=O)c1cc(C(=O)Nc2nc3ccccc3[nH]2)ccc1Cl 11.2 µM
CCCc1ccc(-c2c(C)sc(NC(=O)c3ccnn3C)c2C#N)cc1 7.08 µM
Cc1[nH]n(-c2ccccc2)c(=O)c1/C=N/NC(=O)c1ccoc1C 7.08 µM
COCCn1c(C)cc(C(=O)CSc2ncnc3sc4c(c23)CCC4)c1C 6.31 µM
CCOC(=O)C1=C(c2ccc(OC)cc2)C(=O)c2ccccc2C1=O 11.2 µM
